Screens (PubChem BioAssay)
An excerpt weighted towards active compounds, which were near 11% of everything screened.
RORgamma inh = ROR gamma (mouse) transcription inhibition; P51450; Drosophila S2 Gal4-RORgamma UAS-luciferase reporter, 20 h; Potency, µM (doses to about 53.6 µM), for inactives: top-dose activity change, negative = inhibition, usual class: inhibitors; hit rate 5.4% among 310,000; also: potency is read from the fitted curve at half-maximal effect; % is scaled to controls: 0 for no effect and ±100 for the full control effect; nearly all actives have a fitted effect of over 60% in size
Target sequence (P51450 whole entry, looked up, the tested form may be a part): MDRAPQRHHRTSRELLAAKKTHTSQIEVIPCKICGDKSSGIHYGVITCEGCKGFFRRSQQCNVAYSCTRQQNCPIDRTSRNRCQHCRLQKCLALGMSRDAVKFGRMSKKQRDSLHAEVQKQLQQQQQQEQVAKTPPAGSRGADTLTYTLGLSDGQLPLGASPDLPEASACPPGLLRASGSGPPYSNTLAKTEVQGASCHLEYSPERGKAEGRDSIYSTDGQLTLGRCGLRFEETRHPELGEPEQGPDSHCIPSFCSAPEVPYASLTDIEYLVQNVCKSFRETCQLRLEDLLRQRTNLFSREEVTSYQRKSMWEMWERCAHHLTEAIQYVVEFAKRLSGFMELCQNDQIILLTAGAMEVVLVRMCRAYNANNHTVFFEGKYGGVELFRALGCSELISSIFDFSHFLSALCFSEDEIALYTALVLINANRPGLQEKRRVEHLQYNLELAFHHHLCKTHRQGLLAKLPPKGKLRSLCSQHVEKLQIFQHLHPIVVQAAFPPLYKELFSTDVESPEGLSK
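In this cell-based reporter format, copper sulfate (700 uM final) drives Gal4–ROR gamma fusion expression from a metallothionein promoter in Drosophila Schneider cells; compounds preincubated 1 hr, reporter read after 20 hr at ambient temperature.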
IL1B secr inh = inflammasome signaling inhibition, IL-1 beta readout; THP-1 LPS/ATP IL-1B secretion, AlphaLISA, 16 h; active compounds read low; activity change, % at 57.5 µM; hit rate 4.7% among 360,000; AID 743279; in the data active = activity change below about -50%; inconclusive = mostly about -30% to -49%; also: % is scaled to controls: 0 for no effect and ±100 for the full control effect
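THP-1 cells pretreated 1 hr with compounds (up to 57.5 uM final), then stimulated with LPS (250 ng/mL final) plus ATP (1.25 mM final); secreted IL-1B measured by AlphaLISA after 16 hr, decreased signal indicating inhibition.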
MCF10A rerep = induces DNA re-replication in MCF 10a normal breast cells. MCF 10A DNA re-replication, Hoechst nuclear intensity, 48 h. Potency, µM (doses to about 46.1 µM), inactives show at the top dose activity, positive = re-replication, actives largely listed as activators. hit rate 2.9% among 350,000. AID 624296; also: potency is read from the fitted curve at half-maximal effect; % of control where 0% means no effect; nearly all actives have a fitted effect of over 50% in size
SW480 rereplic = DNA re-replication induction in SW480 cells; hit rate 1.8% among 340,000; AID 624297; SW480 DNA re-replication, Hoechst DNA content imaging, 48 h; Potency, µM (series often up to 46.1 µM), for the others: top-dose re-replication activation, hits mostly activators; also: potency is read from the fitted curve at half-maximal effect; % of control where 0% means no effect; nearly all actives have a fitted effect of over 55% in size
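SW480 cells exposed to compounds for 48 hr at 37 C, 5% CO2, then Hoechst-stained 40 min. Nuclear DNA content imaged by fluorescence scanning (405 nm excitation, 500-530 nm emission); re-replication scored as increased high-intensity nuclei.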
VP16 counter = counter-screen for ROR gamma inhibitors: Gal4-VP16 reporter; Drosophila S2 Gal4-VP16 UAS-luciferase, luminescence, 20 h; hit rate 3.5% among 310,000; Potency, µM (series often up to 53.6 µM), without a hit: top-dose activity, negative = inhibition, usual class: inhibitors;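 also: Gal4-VP16 expression switched on by copper sulfate through the metallothionein promoter; potency is read from the fitted curve at half-maximal effect; % is scaled to controls: 0 for no effect and ±100 for the full control effect; nearly all actives have a fitted effect of over 50% in size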
* = called active by the depositor; [ ] = another dose, or the depositor's remark. Unless noted, calls follow the shape of the dose curve; as a rule, active = well fitted curve in the direction sought with a large enough effect; inconclusive = small, poorly fitted or top-dose-only effect, or another doubt; inactive = no such curve, though single readings can be large; an effect the other way counts as inactive or inconclusive.

Results for Cc1ccc(S(=O)(=O)N2C[C@H]3[C@H]4C(=O)N(c5ccccc5)C(=O)[C@H]4C[C@H](OC(=O)NCc4ccccc4F)[C@@]3(O)C2)cc1 ?
IL1B secr inh: 14.8

Results for CCOc1ccccc1NC(=O)[C@@H](NC(=O)c1cccc(S(=O)(=O)N2CCOCC2)c1)C(C)C ?
RORgamma inh: 3.4%; IL1B secr inh: 22.4; MCF10A rerep: -1.3%; SW480 rereplic: -3.0%; VP16 counter: -1.6%

How did CC(C)(C)S(=O)(=O)c1cnc2c(-c3ccsc3)cnn2c1N do in these assays?
RORgamma inh: 4.47µM*; IL1B secr inh: 38.7; MCF10A rerep: inconclusive; SW480 rereplic: inconclusive; VP16 counter: -3.1%

What do the screens show for `C/C(CC(=O)Nc1cc(C)ccn1)=N\NC(=O)c1ccccc1C`?
RORgamma inh: 8.91µM*; IL1B secr inh: -12.4; MCF10A rerep: -0.5%; SW480 rereplic: -1.9%; VP16 counter: inconclusive

What do the screens show for `Cc1cc(NC(=O)C2(C)CCN2C(C)C)c2ccccc2n1` (stereo unspecified)?
IL1B secr inh: 90.4

What do the screens show for `O=C(O)c1cc(=O)c2cccc(O)c2[nH]1`?
RORgamma inh: 3.1%; VP16 counter: 2.6%

Results for Cc1ccc(/C=N/n2c(COc3ccccc3)n[nH]c2=S)o1 ?
RORgamma inh: inconclusive; IL1B secr inh: 26.7; MCF10A rerep: inconclusive; SW480 rereplic: 105.5%; VP16 counter: 7.8%[10 µM]

How did CCNC(=O)C1(C)CCN(C(=O)c2ccccc2OC(F)(F)F)C1 (stereo unspecified) do in these assays?
IL1B secr inh: 13.5

How did CCc1cccc(N(C(=O)c2csnn2)C(C(=O)NC(C)(C)C)c2ccccn2)c1 (stereo unspecified) do in these assays?
RORgamma inh: 5.3%; IL1B secr inh: -55.9*; MCF10A rerep: -1.0%; SW480 rereplic: -5.0%; VP16 counter: 9.8%

Results for COc1ccc(C)cc1S(=O)(=O)N(CC(=O)NC1CCCC1)c1ccc(F)cc1 ?
RORgamma inh: -3.5%; IL1B secr inh: inconclusive; MCF10A rerep: 8.5%; SW480 rereplic: 7.5%; VP16 counter: 0.0%

What do the screens show for `O=C(CCC(=O)Nc1ccc(Cl)cc1Cl)N/N=C/c1ccc([N+](=O)[O-])o1`?
RORgamma inh: inconclusive; IL1B secr inh: -77.1*; MCF10A rerep: inconclusive; SW480 rereplic: 4.61µM*; VP16 counter: 15.8µM*

Results for O=C1Nc2cnc(Cl)nc2Nc2ccccc21 ?
IL1B secr inh: 18.9

What do the screens show for `O=C(CN1CCCCC1)Nc1ccccc1Oc1ccccc1`?
RORgamma inh: 25.6%; IL1B secr inh: 37.2; MCF10A rerep: 18.4µM*; SW480 rereplic: -121.9%; VP16 counter: -1.1%

Results for CCS(=O)(=O)N1CCN(c2ccc(C(=O)N3CCOCC3)cc2[N+](=O)[O-])CC1 ?
RORgamma inh: 2.0%; IL1B secr inh: 0.0; MCF10A rerep: 2.3%; SW480 rereplic: -24.3%; VP16 counter: 9.5%

What do the screens show for `COc1ccc(S(=O)(=O)Nc2ccc3c(c2)C(=O)N([C@H](C)CO)C[C@H](C)[C@@H](CN(C)S(=O)(=O)c2c(C)noc2C)O3)cc1`?
IL1B secr inh: -5.7; MCF10A rerep: 4.5%; SW480 rereplic: -14.0%

How did NCCCCCc1nnc(SCc2ccccc2Cl)o1 do in these assays?
RORgamma inh: 1µM*; IL1B secr inh: 15.9; MCF10A rerep: 1.1%; SW480 rereplic: -6.4%; VP16 counter: 0.447µM*

How did NC1(C(=O)O)CCCCC1c1ccccc1 (stereo unspecified) do in these assays?
IL1B secr inh: 9.1; MCF10A rerep: -0.2%; SW480 rereplic: 0.1%

How did COc1ccc(-c2cc(C(F)(F)F)n3nc(C(=O)NCCCN4CCOCC4)cc3n2)cc1 do in these assays?
RORgamma inh: 19.2%; IL1B secr inh: -13.8; MCF10A rerep: inconclusive; SW480 rereplic: 8.2µM*; VP16 counter: -4.5%

What do the screens show for `C=CC[C@H](CC(=O)N(CCO)Cc1ccccc1)C(=O)N[C@@H](COC(=O)[C@H](CC=C)CC(=O)OC(C)(C)C)Cc1c[nH]c2ccccc12`?
IL1B secr inh: -61.8*; MCF10A rerep: 23.1µM*; SW480 rereplic: 24.9%
